Assay results reported in PubChem BioAssay (NCATS).
A number with no mark means an inactive call. Records with an inconclusive call do not appear. Calls of active or inactive are those of the source. Unless noted, the call rests on the fitted dose curve; in most records, active means well fitted curve in the direction sought with a large enough effect; inconclusive means small, poorly fitted or top-dose-only effect, or another doubt; inactive means no such curve, though single readings can be large; an effect the other way counts as inactive or inconclusive.

Assays:
[1] = biological target: Lysosomal acid glucosylceramidase (Homo sapiens) (UniProt P04062); assay: Glucocerebrosidase-p2 (AID 348; in the data active means potency below about 10 µM; further: potency means the concentration at half of the fitted maximal effect); conditions: purified GBA, blue fluorogenic substrate, 40 min
Method in brief: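 Normal human glucocerebrosidase (0.2 nM) with blue fluorogenic substrate (80 uM final) in citrate/phosphate pH 5.9 with 10mM sodium taurocholate, 0.01% tween-20; 40 min RT, NaOH/glycine stop; fluorescence Ex 365/Em 440; AC50 from a titration from 0.6 nM upwards.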

[2] = AP1 Signaling Pathway (AID 357; active means well fitted curve in either direction with a large enough effect, not every such curve was filed as active; further: on the % scale 0 is the no-effect control and ±100 the full control effect); conditions: ME-180 AP-1-bla reporter, EGF-induced, beta-lactamase ratio, 5 h; at 7.69 µM (top of the series) unless noted
Method in brief: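 ME-180 cells with beta-lactamase reporter under AP-1 response element, stimulated with EC50 EGF; compounds tested in titration series, 5 h at 37 °C. CCF4 substrate added 2.5 h at room temperature; 460/530 nm emission ratio gave %activity and AC50.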

[3] = biological target: Cytochrome P450 1A2 (Homo sapiens) (UniProt P05177); assay: p450-cyp1a2 (AID 410; calls by dose curve; further: potency means the concentration at half of the fitted maximal effect); conditions: recombinant CYP1A2, luciferin-ME demethylation, luminescence; series mostly up to 57 µM
Method in brief: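 Read-out is luminescence from luciferin produced by CYP1A2 demethylation of Luciferin-ME (100uM, at Km). Detection reagent stopped the 60 min NADPH-dependent reaction; signals were normalized to 57 uM furafylline.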

[4] = NFAT Signaling Pathway (AID 444; active means well fitted curve in either direction with a large enough effect, not every such curve was filed as active;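 further: carbachol stimulus at about its EC50 of 1 µM final; on the % scale 0 is the no-effect control and ±100 the full control effect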); conditions: Jurkat NFAT-bla M1, carbachol, beta-lactamase ratio, 5 h; at 7.69 µM (top of the series) unless noted
Method in brief: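 Jurkat cells carrying an NFAT-driven β-lactamase reporter and co-transfected muscarinic M1 receptor were treated with compound plus carbachol (1 uM final, an EC50 level) for 5 h at 37 °C. CCF4 loading followed for 1 h at RT; 460/530 nm ratio gave %activity.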

[5] = Stat Signaling Pathway (AID 446; active means well fitted curve in either direction with a large enough effect, not every such curve was filed as active;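 further: ME-180 cervical cancer cells given 40 pM IL-6 alongside compound; SIE-controlled beta-lactamase reporter measured as 460/530 nm FRET emission ratio; on the % scale 0 is the no-effect control and ±100 the full control effect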); conditions: ME-180 (cervical carcinoma) SIE beta-lactamase reporter, IL-6 stimulated, 5 h; series mostly up to 7.69 µM
Method in brief: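 Normalization used AC90 stimulation (300 pM IL-6) and AC90 inhibition (125 nM pan-JAK inhibitor at 40 pM IL-6). The underlying signal is SIE-driven beta-lactamase in ME-180 cells after 5 h IL-6 exposure with compound.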

[6] = biological target: Glucocorticoid receptor (Homo sapiens) (UniProt P04150); assay: GR-EFC Redistribution (AID 451; calls by dose curve; further: potency means the concentration at half of the fitted maximal effect); conditions: CHO-K1 GR-EFC translocation, beta-gal luminescence, 2 h
Method in brief: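 CHO-K1 cells stably expressing nuclear-localized β-gal enzyme acceptor and GR fused C-terminally to the enzyme donor fragment; ligand-driven nuclear translocation restores β-gal by complementation. Compounds titrated up to 46 uM final, 2 h at 37 °C; luminescence read.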

[7] = biological target: Mitogen-activated protein kinase 10 (Mus musculus) (UniProt Q61831); assay: JNK3 AlphaScreen Assay (AID 530; active means well fitted curve in either direction with a large enough effect, not every such curve was filed as active;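 further: kinase came from lysate of stimulated human HepG2 cells; signal reports phosphorylation of biotinylated GST-cJun 1-79 at Ser73 with 10 µM ATP; on the % scale 0 is the no-effect control and ±100 the full control effect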); conditions: JNK3 lysate, c-Jun phosphorylation; series mostly up to 57.1 µM
Method in brief: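 Biotinylated GST-cJun(1-79) served as substrate for JNK3 in HepG2 lysates stimulated with IL-1beta and TNF-alpha. ATP was 10 uM final, pH 7.6. Ser73 phosphorylation was quantified by AlphaScreen (680 nm excitation).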

[8] = biological target: 3',5'-cyclic-AMP phosphodiesterase 4B (Homo sapiens) (UniProt Q07343); assay: qHTS Assay for Inhibitors of PDE-IV (AID 607; active means well fitted activation curve with a large enough effect in the main read-out, with a control signal flat, not every such curve was filed as active; further: % of control where 0% means no effect); conditions: HEK293 ACTOne CNG channel cells, membrane potential fluorescence; series mostly up to 22.9 µM
Method in brief: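 HEK293 ACTOne cells with CNG channel (1000/well), endogenous PDE4; membrane potential dye, compounds up to 22.9 uM final. Fluorescence Ex 535/Em 590; RO 20-1724 (100 uM final) as reference.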

[9] = biological target: Dual specificity protein kinase CLK4 (Homo sapiens) (UniProt Q9HAZ1); assay: qHTS Assay for Inhibitors of CDC-like Kinase 4 (Kinase-Glo Assay) (AID 1770); conditions: recombinant Clk4, Kinase-Glo ATP depletion luminescence; series mostly up to 66.7 µM; further: nearly all actives have a fitted effect of over 65% in size; further: potency means the concentration at half of the fitted maximal effect
Method in brief: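 Readout: Kinase-Glo luminescence from ATP left after a 4.5 h room-temperature reaction of 25 nM Clk4 with 100 uM RS peptide and 1 uM ATP (final). Buffer: 25 mM Tris pH 7.5, 10 mM MgCl2.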

[10] = biological target: Dual specificity protein kinase CLK4 (Homo sapiens) (UniProt Q9HAZ1); assay: qHTS Assay for Inhibitors of CDC-like Kinase 4 (ADP-Glo Assay) (AID 1771); conditions: recombinant CLK4, ADP-Glo luminescence; series mostly up to 80 µM; further: nearly all actives have a fitted effect of over 70% in size; further: potency means the concentration at half of the fitted maximal effect
Method in brief: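 In this ADP-Glo format, 1 uM ATP and 100 uM RS peptide served as substrates for 25 nM Clk4 in Mg2+/EGTA/DTT/Triton buffer; reactions ran 1 hr at room temperature before luminescent ADP quantification.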

[11] = biological target: Dual specificity protein kinase CLK4 (Homo sapiens) (UniProt Q9HAZ1); assay: qHTS Assay for Inhibitors of CDC-like Kinase 4 (ADP-FP Assay) (AID 1795); conditions: Transcreener ADP fluorescence polarization; series mostly up to 50 µM; further: nearly all actives have a fitted effect of over 60% in size; further: potency means the concentration at half of the fitted maximal effect
Method in brief: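 FP readout: Orange Transcreener ADP2 tracer (4 nM) plus ADP antibody, read after 30 min at room temperature. Kinase step: 6.25 nM Clk4, 100 uM RS peptide, 1 uM ATP, pH 7.5, 1 h.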

[12] = biological target: Ubiquitin carboxyl-terminal hydrolase 1 (Homo sapiens) (UniProt O94782); assay: Inhibitors of USP1/UAF1: Pilot qHTS (AID 504865); conditions: purified USP1/UAF1, Ub-rhodamine cleavage fluorescence; series mostly up to 54.9 µM;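 further: rhodamine fluorescence freed from ubiquitin-rhodamine substrate followed over time; top concentration of the series differs between compounds; on the % scale 0 is the no-effect control and ±100 the full control effect; nearly all actives have a fitted effect of over 35% in size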
Method in brief: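 1nM USP1/UAF1 + cpd, 15 min RT; start w/ Ub-Rho 150nM final; kinetic FL 480/540 nm, 6 reads q60 s. Buffer 50mM HEPES pH 7.8, 0.5mM EDTA, 1mM TCEP, 0.01% Tween-20, 0.1 mg/ml BSA.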

[13] = biological target: Glucocorticoid receptor (Homo sapiens) (UniProt P04150); assay: GR-GFP Redistribution (AID 450;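 active means compounds whose dose series gives a full or clear partial fitted curve of increased nuclear translocation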; further: potency means the concentration at half of the fitted maximal effect); conditions: U2OS GR-GFP nuclear translocation, laser cytometry, 2 h
[14] = biological target: Cytochrome P450 3A4 (Homo sapiens) (UniProt P08684); assay: qHTS Assay for Activators of Cytochrome P450 3A4 (AID 885); conditions: recombinant CYP3A4, Luciferin-PPXE luminescence, 60 min; series mostly up to 57.1 µM; further: nearly all actives have a fitted effect of over 65% in size
Method in brief: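 Human CYP3A4 dealkylates Luciferin-PPXE to luciferin, which luciferase detection converts to light. Substrate was at its KM (25uM), buffer 200mM KPO4, reaction 60 min at RT.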

[15] = biological target: Cytochrome P450 2D6 (Homo sapiens) (UniProt P10635); assay: qHTS Assay for Inhibitors and Substrates of Cytochrome P450 2D6 (AID 891); conditions: recombinant CYP2D6, luciferin-ME EGE luminescence; series mostly up to 57.1 µM; further: potency means the concentration at half of the fitted maximal effect; nearly all actives have a fitted effect of over 60% in size
Method in brief: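 Luminescent read-out of luciferin formed by 5 nM human CYP2D6 demethylating 30 uM Luciferin-ME EGE (Km level) over 60 min at room temperature after NADPH regeneration addition. Data normalized to full inhibition by 1.43 uM quinidine.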

[16] = biological target: Cytochrome P450 2C9 (Homo sapiens) (UniProt P11712); assay: qHTS Assay for Inhibitors and Substrates of Cytochrome P450 2C9 (AID 883); conditions: recombinant CYP2C9, luciferin-H luminescence, 60 min; series mostly up to 57.1 µM; further: on the % scale 0 is the no-effect control and ±100 the full control effect; nearly all actives have a fitted effect of over 60% in size
Method in brief: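 Human CYP2C9 (10nM) hydroxylated Luciferin-H (100uM, at its KM) to luciferin in 25mM KPO4. Compound was preincubated 10 min at 37C, then NADPH regeneration started a 60 min reaction at 37C. Luminescence was read after detection reagent, normalized to 57uM sulphaphenazole.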

Sequence of 3',5'-cyclic-AMP phosphodiesterase 4B (Homo sapiens) (Q07343 whole entry, looked up): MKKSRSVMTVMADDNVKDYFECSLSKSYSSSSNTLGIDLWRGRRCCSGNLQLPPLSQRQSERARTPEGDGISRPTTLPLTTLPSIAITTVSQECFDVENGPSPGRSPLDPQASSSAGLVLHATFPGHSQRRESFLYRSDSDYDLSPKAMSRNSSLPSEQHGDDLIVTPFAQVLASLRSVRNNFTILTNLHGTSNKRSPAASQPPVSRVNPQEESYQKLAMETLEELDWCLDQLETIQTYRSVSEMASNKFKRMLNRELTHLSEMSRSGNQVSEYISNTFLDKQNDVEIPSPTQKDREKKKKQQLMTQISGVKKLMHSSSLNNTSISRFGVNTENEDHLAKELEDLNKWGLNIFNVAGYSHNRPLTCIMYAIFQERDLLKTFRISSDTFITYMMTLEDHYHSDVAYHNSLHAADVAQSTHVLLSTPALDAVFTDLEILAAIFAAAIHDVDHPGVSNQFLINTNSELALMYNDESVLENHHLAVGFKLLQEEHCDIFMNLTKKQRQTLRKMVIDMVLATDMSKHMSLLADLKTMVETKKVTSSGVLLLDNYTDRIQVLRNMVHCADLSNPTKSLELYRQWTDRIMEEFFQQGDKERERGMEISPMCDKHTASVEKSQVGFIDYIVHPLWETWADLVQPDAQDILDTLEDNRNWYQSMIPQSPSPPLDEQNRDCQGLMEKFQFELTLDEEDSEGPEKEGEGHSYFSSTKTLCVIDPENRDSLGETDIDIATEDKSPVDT
Sequence of Cytochrome P450 3A4 (Homo sapiens) (P08684 whole entry, looked up): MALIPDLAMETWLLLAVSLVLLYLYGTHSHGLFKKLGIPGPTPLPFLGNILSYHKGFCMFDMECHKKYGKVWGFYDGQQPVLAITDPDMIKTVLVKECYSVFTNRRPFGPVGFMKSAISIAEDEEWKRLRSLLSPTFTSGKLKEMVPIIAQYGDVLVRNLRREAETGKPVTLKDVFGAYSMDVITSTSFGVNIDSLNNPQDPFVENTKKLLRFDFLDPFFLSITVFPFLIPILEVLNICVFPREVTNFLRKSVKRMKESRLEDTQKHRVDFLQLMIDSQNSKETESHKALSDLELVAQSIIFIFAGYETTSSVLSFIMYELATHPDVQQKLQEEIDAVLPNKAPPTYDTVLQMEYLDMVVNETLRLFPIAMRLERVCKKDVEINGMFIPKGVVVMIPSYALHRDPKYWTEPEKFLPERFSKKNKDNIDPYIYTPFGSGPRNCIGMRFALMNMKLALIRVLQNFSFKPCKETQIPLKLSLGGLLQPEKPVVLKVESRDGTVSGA
Sequence of Glucocorticoid receptor (Homo sapiens) (P04150 whole entry, looked up, the tested form may be a part): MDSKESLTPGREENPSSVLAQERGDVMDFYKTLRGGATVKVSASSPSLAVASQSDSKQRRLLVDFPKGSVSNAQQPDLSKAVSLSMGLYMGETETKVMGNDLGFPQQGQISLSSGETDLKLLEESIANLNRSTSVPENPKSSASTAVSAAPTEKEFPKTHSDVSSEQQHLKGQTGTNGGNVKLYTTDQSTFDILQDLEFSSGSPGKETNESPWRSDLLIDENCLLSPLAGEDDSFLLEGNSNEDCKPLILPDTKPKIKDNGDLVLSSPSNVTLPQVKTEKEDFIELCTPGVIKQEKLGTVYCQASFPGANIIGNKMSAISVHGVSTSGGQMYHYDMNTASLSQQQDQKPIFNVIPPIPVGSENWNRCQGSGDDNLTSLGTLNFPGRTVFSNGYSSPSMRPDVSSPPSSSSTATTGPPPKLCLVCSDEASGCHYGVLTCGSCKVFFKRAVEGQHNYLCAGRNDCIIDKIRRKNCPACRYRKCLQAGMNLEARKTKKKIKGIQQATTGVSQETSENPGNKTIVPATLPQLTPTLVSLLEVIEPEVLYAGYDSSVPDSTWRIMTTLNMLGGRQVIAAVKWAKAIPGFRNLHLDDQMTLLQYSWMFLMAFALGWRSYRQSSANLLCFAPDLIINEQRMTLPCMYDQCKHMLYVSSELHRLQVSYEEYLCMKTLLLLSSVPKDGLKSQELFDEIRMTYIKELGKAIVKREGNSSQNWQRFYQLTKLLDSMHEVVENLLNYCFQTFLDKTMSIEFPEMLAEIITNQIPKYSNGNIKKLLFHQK
Sequence of Ubiquitin carboxyl-terminal hydrolase 1 (Homo sapiens) (O94782 whole entry, looked up): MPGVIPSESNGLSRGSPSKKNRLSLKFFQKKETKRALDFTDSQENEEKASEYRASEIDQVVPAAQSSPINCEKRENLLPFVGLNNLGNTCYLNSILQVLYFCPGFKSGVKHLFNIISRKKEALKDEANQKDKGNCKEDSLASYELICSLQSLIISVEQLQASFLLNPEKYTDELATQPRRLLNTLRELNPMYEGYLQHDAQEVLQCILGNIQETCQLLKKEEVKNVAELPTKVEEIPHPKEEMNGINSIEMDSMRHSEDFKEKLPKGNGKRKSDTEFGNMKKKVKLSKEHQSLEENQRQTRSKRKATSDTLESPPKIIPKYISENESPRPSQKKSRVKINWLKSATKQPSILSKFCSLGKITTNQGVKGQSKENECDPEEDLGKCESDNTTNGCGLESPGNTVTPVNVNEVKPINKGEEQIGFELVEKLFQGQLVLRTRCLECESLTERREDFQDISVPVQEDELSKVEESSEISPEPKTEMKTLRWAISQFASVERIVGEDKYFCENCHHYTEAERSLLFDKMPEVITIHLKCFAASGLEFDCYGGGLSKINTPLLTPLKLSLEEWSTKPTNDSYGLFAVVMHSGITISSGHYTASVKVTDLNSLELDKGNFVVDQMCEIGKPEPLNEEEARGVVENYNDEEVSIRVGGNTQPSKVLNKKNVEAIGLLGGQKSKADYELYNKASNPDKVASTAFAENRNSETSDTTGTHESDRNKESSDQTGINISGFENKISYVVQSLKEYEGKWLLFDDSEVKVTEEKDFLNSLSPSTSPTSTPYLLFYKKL
Sequence of Cytochrome P450 1A2 (Homo sapiens) (P05177 whole entry, looked up): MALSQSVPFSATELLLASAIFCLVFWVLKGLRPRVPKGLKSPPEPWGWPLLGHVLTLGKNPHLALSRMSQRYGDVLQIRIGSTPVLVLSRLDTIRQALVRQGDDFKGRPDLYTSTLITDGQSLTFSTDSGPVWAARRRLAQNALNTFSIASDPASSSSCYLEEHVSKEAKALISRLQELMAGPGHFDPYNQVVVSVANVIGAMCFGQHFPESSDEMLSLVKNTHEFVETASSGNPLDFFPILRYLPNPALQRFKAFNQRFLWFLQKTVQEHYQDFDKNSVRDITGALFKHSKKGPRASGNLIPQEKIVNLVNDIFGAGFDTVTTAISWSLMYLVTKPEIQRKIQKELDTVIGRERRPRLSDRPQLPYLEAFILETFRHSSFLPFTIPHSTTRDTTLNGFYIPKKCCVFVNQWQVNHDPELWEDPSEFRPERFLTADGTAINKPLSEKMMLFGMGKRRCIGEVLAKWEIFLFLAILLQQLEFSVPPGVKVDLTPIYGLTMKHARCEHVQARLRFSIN
Sequence of Lysosomal acid glucosylceramidase (Homo sapiens) (P04062 whole entry, looked up): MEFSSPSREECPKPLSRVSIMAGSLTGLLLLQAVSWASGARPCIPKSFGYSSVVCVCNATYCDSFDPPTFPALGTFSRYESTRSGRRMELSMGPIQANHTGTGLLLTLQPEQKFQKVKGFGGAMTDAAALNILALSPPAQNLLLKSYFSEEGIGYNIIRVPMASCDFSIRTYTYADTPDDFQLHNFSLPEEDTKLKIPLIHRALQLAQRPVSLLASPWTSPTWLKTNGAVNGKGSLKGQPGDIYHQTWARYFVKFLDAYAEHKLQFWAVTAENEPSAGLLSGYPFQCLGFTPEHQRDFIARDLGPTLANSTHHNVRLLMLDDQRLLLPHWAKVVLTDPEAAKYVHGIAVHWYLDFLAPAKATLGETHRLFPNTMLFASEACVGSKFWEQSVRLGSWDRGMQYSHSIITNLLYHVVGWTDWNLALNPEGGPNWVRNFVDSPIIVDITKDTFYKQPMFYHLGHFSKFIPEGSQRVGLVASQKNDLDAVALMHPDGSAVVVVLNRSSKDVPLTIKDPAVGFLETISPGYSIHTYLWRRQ
Sequence of Dual specificity protein kinase CLK4 (Homo sapiens) (Q9HAZ1 whole entry, looked up): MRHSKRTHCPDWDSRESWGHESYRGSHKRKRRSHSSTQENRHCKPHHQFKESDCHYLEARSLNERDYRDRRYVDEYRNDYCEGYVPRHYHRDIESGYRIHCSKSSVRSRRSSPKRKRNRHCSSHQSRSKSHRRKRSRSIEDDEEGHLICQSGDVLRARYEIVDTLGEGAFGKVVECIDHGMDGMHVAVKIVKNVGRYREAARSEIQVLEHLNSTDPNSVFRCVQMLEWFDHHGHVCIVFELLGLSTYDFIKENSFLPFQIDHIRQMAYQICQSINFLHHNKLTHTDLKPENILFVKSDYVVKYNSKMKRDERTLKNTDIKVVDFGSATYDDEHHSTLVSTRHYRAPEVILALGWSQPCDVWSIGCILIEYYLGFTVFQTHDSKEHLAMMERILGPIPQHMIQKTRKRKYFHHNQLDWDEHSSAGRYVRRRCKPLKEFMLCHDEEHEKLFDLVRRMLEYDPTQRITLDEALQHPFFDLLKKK
Sequence of Cytochrome P450 2D6 (Homo sapiens) (P10635 whole entry, looked up): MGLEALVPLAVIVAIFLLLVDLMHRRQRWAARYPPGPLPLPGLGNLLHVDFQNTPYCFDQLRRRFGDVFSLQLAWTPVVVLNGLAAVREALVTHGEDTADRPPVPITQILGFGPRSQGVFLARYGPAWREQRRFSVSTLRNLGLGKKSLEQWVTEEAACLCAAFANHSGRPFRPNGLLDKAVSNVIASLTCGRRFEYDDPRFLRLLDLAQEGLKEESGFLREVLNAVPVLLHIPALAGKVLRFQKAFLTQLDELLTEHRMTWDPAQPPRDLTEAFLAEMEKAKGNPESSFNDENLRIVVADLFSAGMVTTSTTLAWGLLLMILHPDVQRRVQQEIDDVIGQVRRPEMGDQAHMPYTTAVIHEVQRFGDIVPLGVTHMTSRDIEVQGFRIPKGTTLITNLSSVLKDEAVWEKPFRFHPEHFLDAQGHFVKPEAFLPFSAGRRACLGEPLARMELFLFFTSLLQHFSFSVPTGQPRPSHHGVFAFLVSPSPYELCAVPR

| SMILES | Potency [1] [µM] | activity change, negative = inhibition [2] [%] | Potency [3] | activity change, negative = inhibition [4] [%] | outcome [5] | Potency [6] [µM] | Potency [7] | Potency [8] | Potency [9] | Potency [10] | Potency [11] | Potency [12] | Potency [13] [µM] | outcome [14] | Potency [15] | Potency [16] |
| --- | --- | --- | --- | --- | --- | --- | --- | --- | --- | --- | --- | --- | --- | --- | --- | --- |
| O=c1c(CCc2ccccc2)nc2cnc(N3CCNCC3)nc2n1-c1ccccc1 | > 11.4 | -11.6 | 15.8 µM (active) | 6.64 | inactive | > 46 | inactive | inactive | inactive | inactive | inactive | inactive |  |  |  |  |
| COc1ccc(Oc2ncc3nc(-c4ccc(F)cc4)c(=O)n(C[C@H]4CCCO4)c3n2)cc1 | > 11.4 | -23.4 |  | 0.101 |  | > 46 | inactive | inactive | inactive | inactive | inactive | inactive | > 9.22 |  |  |  |
| CN1CCN(c2ncc3nc(-c4ccccc4)c(=O)n(Cc4cccs4)c3n2)CC1 | > 11.4 | 7.66 | 15.8 µM (active) | -9.53 | inactive |  |  | inactive | inactive | inactive | inactive | inactive |  |  |  |  |
| COc1cccc(Cn2c(=O)c(CCc3ccccc3)nc3cnc(N(C)C)nc32)c1 | > 11.4 | -2.39 | 15.8 µM (active) | 6.19 | inactive | > 46 | inactive |  | inactive | inactive | inactive |  | > 9.22 | inactive |  |  |
| O=c1c(CCc2ccccc2)nc2cncnc2n1Cc1ccccc1 | > 11.4 |  |  | -4.57 | inactive |  |  |  | inactive | inactive | inactive | inactive | > 46 |  |  |  |
| Cc1cnc(CNc2ncnc3ccc(-c4ccc(N(C)C)cc4)cc23)cn1 |  |  | 1 µM (active) | 5.72 | inactive | > 46 |  | inactive | 8.91 µM (active) | 11.2 µM (active) | inactive | inactive | > 46 | inactive |  |  |
| c1cncc(CNc2nc(-c3cccnc3)nc3ccccc23)c1 | > 11.4 | -12.9 | 0.316 µM (active) | -15.2 | inactive | > 46 | inactive |  | 7.08 µM (active) | 12.6 µM (active) | 11.2 µM (active) | inactive | > 46 |  |  |  |
| CN(C)C(=O)c1ccc(-c2nc(Nc3ccccc3)c3ccccc3n2)cc1 | > 11.4 | -10.3 | 0.398 µM (active) | 2.53 | inactive | > 46 |  |  | 15.8 µM (active) | 28.2 µM (active) |  | inactive | > 46 | inactive |  |  |
| Cc1nc2cnc(N3CCN(C)CC3)nc2n(CCc2ccccc2)c1=O | > 11.4 | 0.08 | 10 µM (active) | -16.9 |  | > 46 |  |  | inactive | inactive | inactive | inactive | > 9.22 | inactive | 2.51 µM (active) |  |
| N#CCCn1c(=O)c(-c2ccc(Cl)cc2)nc2cnc(N3CCOCC3)nc21 |  | 0.155 | 15.8 µM (active) | 5.23 | inactive | > 46 | inactive | inactive | inactive | inactive | inactive | inactive |  |  |  | inactive |
| COc1cccc(-c2ccc3ncnc(Nc4ccccc4)c3c2)c1 | > 11.4 |  | 1 µM (active) |  | inactive | > 46 | inactive |  | 2 µM (active) | 2.82 µM (active) | 0.282 µM (active) | inactive | > 46 | inactive |  |  |
| N#Cc1cccc(-c2nc(NCCN3CCOCC3)c3ccccc3n2)c1 |  | -13 | 1 µM (active) |  | inactive | > 46 | inactive | inactive | 11.2 µM (active) | 6.31 µM (active) | 7.94 µM (active) | inactive | > 46 | inactive | 7.94 µM (active) |  |
